Consider 16 sequences from article PMC7862700, “An all-to-all approach to the identification of sequence-specific readers for epigenetic DNA modifications on cytosine”.

Holding throughout (assay): DAPPL (digital affinity profiling via proximity ligation, sequencing); 10 mM Tris-HCl pH 7.5, 50 mM NaCl, 1 mM DTT, 4% glycerol, room temperature, 30 min; GST-TFs on glutathione beads, 16-mer random dsDNA library, 0.1% formaldehyde crosslink after washing; high values mean tight binding
Holding throughout (settings): protein: recombinant; tags: N-terminal GST; dsDNA, one strand shown

Assay [1] has as its target T1, ERF (Homo sapiens, UniProt P50548 1-548).
T1 sequence: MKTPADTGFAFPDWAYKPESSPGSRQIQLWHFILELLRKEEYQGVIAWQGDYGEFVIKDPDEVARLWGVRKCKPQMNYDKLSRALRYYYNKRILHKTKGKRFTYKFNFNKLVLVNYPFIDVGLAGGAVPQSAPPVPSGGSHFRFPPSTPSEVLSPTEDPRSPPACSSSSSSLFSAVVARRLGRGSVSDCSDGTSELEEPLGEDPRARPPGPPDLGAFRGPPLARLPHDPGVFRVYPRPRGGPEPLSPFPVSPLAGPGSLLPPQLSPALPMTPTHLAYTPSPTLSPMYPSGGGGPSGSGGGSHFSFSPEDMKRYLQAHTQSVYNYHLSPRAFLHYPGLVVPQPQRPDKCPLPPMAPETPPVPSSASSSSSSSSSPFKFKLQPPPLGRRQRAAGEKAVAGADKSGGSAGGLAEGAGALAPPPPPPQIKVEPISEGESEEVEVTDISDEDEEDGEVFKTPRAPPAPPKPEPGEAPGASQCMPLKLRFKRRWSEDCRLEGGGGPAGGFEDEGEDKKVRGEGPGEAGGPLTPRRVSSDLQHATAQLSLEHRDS
In outline:
(§1)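 GST fusions of human transcription factors were expressed in yeast and captured with glutathione beads. Once given DNA barcodes and pooled alongside a tag-only sample, they were incubated for 30 min at room temperature with 200 nmole of a random double-stranded 16-mer DNA library in Tris/NaCl/DTT/glycerol buffer, then washed, crosslinked (0.1% formaldehyde), proximity-ligated, PCR-amplified and sequenced on an Illumina NextSeq500. The binding signal of each hexamer is its read frequency for a factor divided by its frequency for the tag-only sample.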

For assay [2], the target named is T2, SPDEF (Homo sapiens, UniProt O95238 1-335).
T2 sequence: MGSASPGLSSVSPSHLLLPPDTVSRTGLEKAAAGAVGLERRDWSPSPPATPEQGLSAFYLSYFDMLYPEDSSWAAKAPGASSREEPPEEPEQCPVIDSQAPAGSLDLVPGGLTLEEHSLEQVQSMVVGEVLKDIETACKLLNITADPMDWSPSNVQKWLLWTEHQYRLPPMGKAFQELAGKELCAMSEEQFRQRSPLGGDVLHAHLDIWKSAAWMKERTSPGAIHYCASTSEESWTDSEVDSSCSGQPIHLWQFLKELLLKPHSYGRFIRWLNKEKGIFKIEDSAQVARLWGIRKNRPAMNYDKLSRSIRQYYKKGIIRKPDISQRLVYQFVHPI
In outline:
as §1

In assay [3] the target is T3, ETV7 (Homo sapiens, UniProt Q9Y603 1-341).
T3 sequence: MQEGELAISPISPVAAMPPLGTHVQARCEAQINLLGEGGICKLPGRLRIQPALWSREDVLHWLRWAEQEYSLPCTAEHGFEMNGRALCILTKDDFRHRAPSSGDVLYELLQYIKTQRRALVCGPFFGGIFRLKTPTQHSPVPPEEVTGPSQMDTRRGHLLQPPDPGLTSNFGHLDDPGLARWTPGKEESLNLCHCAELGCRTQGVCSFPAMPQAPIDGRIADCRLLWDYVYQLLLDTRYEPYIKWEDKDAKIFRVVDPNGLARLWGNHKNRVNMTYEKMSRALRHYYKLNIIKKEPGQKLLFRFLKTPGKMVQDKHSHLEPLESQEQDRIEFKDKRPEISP
In outline: as §1

Assay [4] has as its target T4, ELF5 (Homo sapiens, UniProt Q9UKW6-2 1-255).
T4 sequence: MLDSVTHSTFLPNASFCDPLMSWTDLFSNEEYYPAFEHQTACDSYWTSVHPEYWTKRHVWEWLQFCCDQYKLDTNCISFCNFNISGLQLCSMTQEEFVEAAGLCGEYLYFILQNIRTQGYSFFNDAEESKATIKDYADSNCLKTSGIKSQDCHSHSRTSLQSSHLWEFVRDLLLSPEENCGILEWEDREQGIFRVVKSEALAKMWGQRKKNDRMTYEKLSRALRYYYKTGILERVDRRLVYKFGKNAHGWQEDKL
The method, boiled down: as §1

The target of assay [5] is T5, ETV3 (Homo sapiens, UniProt P41162-2 1-143).
T5 sequence: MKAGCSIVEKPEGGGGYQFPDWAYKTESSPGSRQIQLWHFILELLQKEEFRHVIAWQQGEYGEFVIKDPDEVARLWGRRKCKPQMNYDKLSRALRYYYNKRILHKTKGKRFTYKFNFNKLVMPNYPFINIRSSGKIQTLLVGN
In outline: as §1

Assay [6] deals with ETV6 (Homo sapiens, UniProt P41212 1-452). In outline:
as §1

Assay [7] concerns the target T6, ETS2 (Homo sapiens, UniProt P15036 1-469).
T6 sequence: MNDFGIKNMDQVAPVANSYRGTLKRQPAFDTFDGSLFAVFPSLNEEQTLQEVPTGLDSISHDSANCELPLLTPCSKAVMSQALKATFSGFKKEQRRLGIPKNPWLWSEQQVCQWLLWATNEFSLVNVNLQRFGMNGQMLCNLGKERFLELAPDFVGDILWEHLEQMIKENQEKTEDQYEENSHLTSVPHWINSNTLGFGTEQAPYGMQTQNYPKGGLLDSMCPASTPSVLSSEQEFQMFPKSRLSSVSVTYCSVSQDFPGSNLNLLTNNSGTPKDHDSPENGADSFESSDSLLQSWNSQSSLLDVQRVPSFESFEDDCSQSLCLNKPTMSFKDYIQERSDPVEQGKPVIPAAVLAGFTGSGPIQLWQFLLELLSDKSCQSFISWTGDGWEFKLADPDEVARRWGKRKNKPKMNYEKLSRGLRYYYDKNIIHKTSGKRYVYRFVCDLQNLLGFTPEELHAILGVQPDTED
The method, boiled down: as §1

Sequence of ETV6 (P41212 whole entry): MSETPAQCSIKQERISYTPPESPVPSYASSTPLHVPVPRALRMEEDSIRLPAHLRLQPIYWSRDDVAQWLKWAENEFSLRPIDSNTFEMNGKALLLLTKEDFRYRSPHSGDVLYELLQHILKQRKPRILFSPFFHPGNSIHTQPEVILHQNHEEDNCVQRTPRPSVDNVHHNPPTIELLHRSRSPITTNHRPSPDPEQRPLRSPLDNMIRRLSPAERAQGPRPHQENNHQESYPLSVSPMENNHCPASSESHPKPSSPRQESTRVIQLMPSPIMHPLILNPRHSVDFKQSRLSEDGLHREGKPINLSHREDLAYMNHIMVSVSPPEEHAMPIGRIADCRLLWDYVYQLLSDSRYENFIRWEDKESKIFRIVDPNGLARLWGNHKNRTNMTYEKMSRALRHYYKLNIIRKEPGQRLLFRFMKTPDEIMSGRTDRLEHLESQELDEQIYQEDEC

For AACGTA, the binding signal is 1.05 fold enrichment (6-mer frequency, TF over GST control) in assay [1]; 1.01 fold enrichment (6-mer frequency, TF over GST control) in assay [2]; 1.05 fold enrichment (6-mer frequency, TF over GST control) in assay [3]; 1 fold enrichment (6-mer frequency, TF over GST control) in assay [4]; 1.04 fold enrichment (6-mer frequency, TF over GST control) in assay [5]; 1.03 fold enrichment (6-mer frequency, TF over GST control) in assay [6].
With CAACAA, the binding signal in assay [1] was 1.05 fold enrichment (6-mer frequency, TF over GST control); in assay [7] it was 1.08 fold enrichment (6-mer frequency, TF over GST control); in assay [3] it was 1.02 fold enrichment (6-mer frequency, TF over GST control); in assay [4] it was 1.03 fold enrichment (6-mer frequency, TF over GST control); in assay [5], 1.08 fold enrichment (6-mer frequency, TF over GST control); in assay [6], 1.01 fold enrichment (6-mer frequency, TF over GST control).
With GGCCCT, the binding signal in assay [1] is 1.02 fold enrichment (6-mer frequency, TF over GST control); in assay [3] it was 1.03 fold enrichment (6-mer frequency, TF over GST control); in assay [5], 1.03 fold enrichment (6-mer frequency, TF over GST control).
In the case of CTGTAA, the binding signal is 1.2 fold enrichment (6-mer frequency, TF over GST control) in assay [1]; 1.09 fold enrichment (6-mer frequency, TF over GST control) in assay [7]; 1.03 fold enrichment (6-mer frequency, TF over GST control) in assay [4]; 1.12 fold enrichment (6-mer frequency, TF over GST control) in assay [5]; 1.03 fold enrichment (6-mer frequency, TF over GST control) in assay [6].
Consider GGTTCA, for which the binding signal is 1.01 fold enrichment (6-mer frequency, TF over GST control) in assay [1]; 1.11 fold enrichment (6-mer frequency, TF over GST control) in assay [7]; 1.13 fold enrichment (6-mer frequency, TF over GST control) in assay [2]; 1.02 fold enrichment (6-mer frequency, TF over GST control) in assay [4]; 1.09 fold enrichment (6-mer frequency, TF over GST control) in assay [5]; 1.09 fold enrichment (6-mer frequency, TF over GST control) in assay [6].
Regarding GCAATA, the binding signal is 1.03 fold enrichment (6-mer frequency, TF over GST control) in assay [1]; 1.04 fold enrichment (6-mer frequency, TF over GST control) in assay [7]; 1.04 fold enrichment (6-mer frequency, TF over GST control) in assay [2]; 1.08 fold enrichment (6-mer frequency, TF over GST control) in assay [3]; 1.04 fold enrichment (6-mer frequency, TF over GST control) in assay [5]; 1.03 fold enrichment (6-mer frequency, TF over GST control) in assay [6].
As for AAGGTT, the binding signal was 1.01 fold enrichment (6-mer frequency, TF over GST control) in assay [1]; 1.08 fold enrichment (6-mer frequency, TF over GST control) in assay [7]; 1.02 fold enrichment (6-mer frequency, TF over GST control) in assay [2]; 1.15 fold enrichment (6-mer frequency, TF over GST control) in assay [3]; 1.1 fold enrichment (6-mer frequency, TF over GST control) in assay [4]; 1.07 fold enrichment (6-mer frequency, TF over GST control) in assay [5]. Besides, the binding signal in assay [6] was 1 fold enrichment (6-mer frequency, TF over GST control).
Take TCGTAC: the binding signal was 1.01 fold enrichment (6-mer frequency, TF over GST control) in assay [1]; 1.07 fold enrichment (6-mer frequency, TF over GST control) in assay [7]; 1.06 fold enrichment (6-mer frequency, TF over GST control) in assay [2]; 1.15 fold enrichment (6-mer frequency, TF over GST control) in assay [3]; 1.02 fold enrichment (6-mer frequency, TF over GST control) in assay [4]; 1.02 fold enrichment (6-mer frequency, TF over GST control) in assay [5]. The binding signal in assay [6] is 1.08 fold enrichment (6-mer frequency, TF over GST control).
As for AGTTAA, the binding signal in assay [1] is 1.1 fold enrichment (6-mer frequency, TF over GST control); in assay [7] it was 1.06 fold enrichment (6-mer frequency, TF over GST control); in assay [2], 1.01 fold enrichment (6-mer frequency, TF over GST control); in assay [3], 1.01 fold enrichment (6-mer frequency, TF over GST control); in assay [4] it was 1.03 fold enrichment (6-mer frequency, TF over GST control); in assay [5], 1.13 fold enrichment (6-mer frequency, TF over GST control). Moreover, the binding signal in assay [6] was 1.11 fold enrichment (6-mer frequency, TF over GST control).
Take AGGTTT: the binding signal in assay [1] is 1.13 fold enrichment (6-mer frequency, TF over GST control); in assay [7] it was 1.01 fold enrichment (6-mer frequency, TF over GST control); in assay [2], 1.02 fold enrichment (6-mer frequency, TF over GST control); in assay [3] it was 1.08 fold enrichment (6-mer frequency, TF over GST control); in assay [4], 1.04 fold enrichment (6-mer frequency, TF over GST control); in assay [5], 1.11 fold enrichment (6-mer frequency, TF over GST control). Moreover, the binding signal in assay [6] is 1.03 fold enrichment (6-mer frequency, TF over GST control).
In the case of ATGTAG, the binding signal was 1.14 fold enrichment (6-mer frequency, TF over GST control) in assay [1]; 1.08 fold enrichment (6-mer frequency, TF over GST control) in assay [7]; 1.09 fold enrichment (6-mer frequency, TF over GST control) in assay [2]; 1.04 fold enrichment (6-mer frequency, TF over GST control) in assay [4]; 1.08 fold enrichment (6-mer frequency, TF over GST control) in assay [5]; 1.02 fold enrichment (6-mer frequency, TF over GST control) in assay [6].
CTATGA: the binding signal is 1.12 fold enrichment (6-mer frequency, TF over GST control) in assay [1]; 1.15 fold enrichment (6-mer frequency, TF over GST control) in assay [7]; 1.07 fold enrichment (6-mer frequency, TF over GST control) in assay [2]; 1.08 fold enrichment (6-mer frequency, TF over GST control) in assay [3]; 1 fold enrichment (6-mer frequency, TF over GST control) in assay [4].
Regarding CATGAA, the binding signal in assay [1] is 1.02 fold enrichment (6-mer frequency, TF over GST control); in assay [7], 1.07 fold enrichment (6-mer frequency, TF over GST control); in assay [2], 1.03 fold enrichment (6-mer frequency, TF over GST control); in assay [4] it was 1.04 fold enrichment (6-mer frequency, TF over GST control); in assay [5], 1.14 fold enrichment (6-mer frequency, TF over GST control).
Consider CGGTAT, for which the binding signal in assay [1] is 1.02 fold enrichment (6-mer frequency, TF over GST control); in assay [7] it was 1.01 fold enrichment (6-mer frequency, TF over GST control); in assay [2] it was 1.32 fold enrichment (6-mer frequency, TF over GST control); in assay [4] it was 1.1 fold enrichment (6-mer frequency, TF over GST control); in assay [5] it was 1.05 fold enrichment (6-mer frequency, TF over GST control); in assay [6], 1.06 fold enrichment (6-mer frequency, TF over GST control).
As to CAGAAT, the binding signal was 1 fold enrichment (6-mer frequency, TF over GST control) in assay [1]; 1.06 fold enrichment (6-mer frequency, TF over GST control) in assay [2]; 1.02 fold enrichment (6-mer frequency, TF over GST control) in assay [4]; 1.02 fold enrichment (6-mer frequency, TF over GST control) in assay [6].
Turning to AAACGA, the binding signal is 1.17 fold enrichment (6-mer frequency, TF over GST control) in assay [1]; 1.15 fold enrichment (6-mer frequency, TF over GST control) in assay [7]; 1.03 fold enrichment (6-mer frequency, TF over GST control) in assay [2]; 1.05 fold enrichment (6-mer frequency, TF over GST control) in assay [3]; 1.09 fold enrichment (6-mer frequency, TF over GST control) in assay [4]; 1.07 fold enrichment (6-mer frequency, TF over GST control) in assay [5]. In assay [6], the binding signal is 1.12 fold enrichment (6-mer frequency, TF over GST control).
